High-throughput results deposited in PubChem BioAssay by National Center for Advancing Translational Sciences (NCATS).
A selection: hits, their analogues and other compounds. The true share with any hit is near 0.47%.
MmCpn inh = blocks the Methanococcus maripaludis chaperonin Mm-Cpn; Potency, µM (doses to about 76.9 µM), inactives show at the highest dose activity, negative = inhibition, hits mostly inhibitors; hit rate 0.031% among 330,000; purified Mm-Cpn ATPase, ADP Transcreener TR-FRET; AID 504842; note: potency is the fitted concentration of half-maximal effect; % is set by controls: 0 for no effect and ±100 for the full control effect; nearly all actives have a fitted effect of over 80% in size
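Purified archaeal Mm-CPN (25nM final) preincubated 10 min at 37degC with compound, then 10uM ATP for 30 min at 37degC; ADP measured by HTRF Transcreener TR-FRET; buffer 30 mM TRIS pH 7.4, 100mM KCl, 5mM MgCl2, 1mM DTT.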
A-T KAP1 phos = candidate therapy for ataxia-telangiectasia; F2112 A-T fibroblasts, KAP-1 phosphorylation AlphaLISA; neocarzinostatin DNA damage 30 min before lysis; Potency, µM (doses to about 57.5 µM), for the others: at the top dose activation, most hits filed as activators; hit rate 0.19% among 320,000; note: potency is the fitted concentration of half-maximal effect; % of control where 0% means no effect; nearly all actives have a fitted effect of over 45% in size
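ATM-like activity read as KAP-1 phosphorylation via AlphaLISA donor/acceptor antibody pairs after lysis and 6 hr at 25C. Cells were ATM-null patient fibroblasts (F2112, hTERT), dosed 60 min, then exposed to the DSB inducer NCS for 30 min.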
CCT modulator = cytosolic chaperonin activity modulation; purified chaperonin ATPase assay, HTRF ADP detection, 30 min; activity change, % (concentration not given with the values), hits read low; hit rate 0.3% among 360,000; AID 651819; in the data active = activity change below about -30%; note: % is set by controls: 0 for no effect and ±100 for the full control effect
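First, chaperonin was dispensed at 40 nM or 20 nM final depending on batch activity. Next, compounds were pinned at 76 uM and ATP added at 10 uM. After 30 min at 37 °C, ADP detection reagents ran 30 min at ambient temperature.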
Anesthetic bind = binds horse apoferritin like a general anesthetic. apoferritin/1-aminoanthracene competitive binding, fluorescence. Potency, µM (top dose mostly 77.5 µM), for inactives: at the highest dose activity change, negative = displacement, usual class: inhibitors. hit rate 0.074% among 350,000. AID 485281; note: potency is the fitted concentration of half-maximal effect; % is set by controls: 0 for no effect and ±100 for the full control effect; nearly all actives have a fitted effect of over 20% in size
Target sequence (P02791 2-175 limits assumed): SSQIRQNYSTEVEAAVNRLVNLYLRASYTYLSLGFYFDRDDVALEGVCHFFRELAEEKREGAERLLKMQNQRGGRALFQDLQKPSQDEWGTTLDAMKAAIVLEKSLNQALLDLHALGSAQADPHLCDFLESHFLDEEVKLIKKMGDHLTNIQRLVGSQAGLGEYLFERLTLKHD
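In PBS, apoferritin at 10 uM is loaded with 1-AMA from a 50% saturated solution. After 10 min of compound exposure at ambient temperature, reduced 535 nm fluorescence indicates probe displacement.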
Numbers without * were called inactive; u = inconclusive; x = not tested or not shown. Unless noted, calls come from the whole dose curve; as a rule, active = well fitted curve in the direction sought with a large enough effect; inconclusive = small, poorly fitted or top-dose-only effect, or another doubt; inactive = no such curve, though single readings can be large; an effect the other way counts as inactive or inconclusive.

SMILES	MmCpn inh	A-T KAP1 phos	CCT modulator	Anesthetic bind
CCOc1ccc(N(CC(=O)Nc2cc(C)ccc2C)S(=O)(=O)c2c(C)[nH]c(=O)[nH]c2=O)cc1	0%	28µM*	-1	1%
Cc1cc(Cl)ccc1NC(=O)CCC(=O)O	3%	-5%	-2	1%
CCCCCCCCCCCCCC[C@@H](O)[C@@H](O)[C@H](CO)NC(C)=O	x	x	x	3%
CCOC(=O)C1CCN(C(=O)COc2ccc(Cl)cc2)CC1	-2%	3%	0	-9%
Cc1cccc(Cn2cc3c(=O)n(CC(=O)Nc4cccc(C)c4C)nc-3c3cc(F)ccc32)c1	x	x	x	-3%
COCCCn1c(=O)c2sccc2n(Cc2cccc(F)c2)c1=O	-5%	3%	-1	-16%
Clc1ccccc1Cn1nnc(-c2ccccc2)n1	-1%	22µM*	-2	-21%
COc1ccc(-c2cn3c(C)c(C(=O)Nc4ccncc4)sc3n2)cc1	45µM*	-5%	-3	39%
Cc1cccc(N(CC(=O)N(C)Cc2ccccc2)S(=O)(=O)c2ccccc2)c1C	x	x	x	35%
Cc1cc(C)cc(NCc2cc3c(cc2[N+](=O)[O-])OCO3)c1	-2%	-5%	-2	16µM*
COc1ccccc1C(=O)OCc1cc(=O)n2c(C)csc2n1	x	x	x	1%
Cc1cc2ccccc2n1CCNC(=O)c1cccs1	28µM*	8%	-1	-12%
COc1ccc2c(Cl)c(C(=O)N/N=C/c3ccncc3)sc2c1	-4%	2%	2	-12%
CC(=O)c1c(C)[nH]c(C(=O)/C(C#N)=C/c2cccc(C)c2)c1C	u	0%	-1	-1%
COc1ccccc1N1CCN(C(=O)c2cc3c(=O)oc4ccc(C)cc4c3s2)CC1	x	x	x	-3%
O=C(c1ccco1)N1CCC(c2nc(-c3ccc(F)cc3)no2)CC1	4%	x	-35*	-15%
CC(=O)c1ccc(OCc2cc(C(=O)N3CCOCC3)no2)cc1	2%	-1%	-8	-5%
CCc1cc(C(=O)OC)c(NC(=O)c2ccoc2C)s1	1%	41%	-45*	-5%
Cc1ccc(/C=N/N(C)S(=O)(=O)c2ccc(C)cc2)cc1	0%	28µM*	-3	0%
Cc1ccc(CCC(=O)Nc2ccc(C#N)cc2)o1	3%	-5%	-103*	7%
Nc1ccc2c(c1Br)Cc1ccccc1-2	x	x	-41*	x
O=C1C(CSCc2ccccc2)NC(=S)N1c1ccccc1 (stereo unspecified)	0%	35µM*	1	-9%
CC(C)c1ccc(NC(=O)CN2C=NS(=O)(=O)c3ccccc32)cc1	x	x	x	-2%
COc1ccc(NC(=O)/C(N=Nc2ccc(Cl)c(S(=O)(=O)Nc3ccc(Cl)cc3)c2)=C(\C)O)cc1	-7%	-6%	-48*	x
Cc1ccc(NC(=O)Cn2c(=O)n(Cc3ccco3)c(=O)c3sc4ccccc4c32)c(C)c1	x	x	x	-13%
SMILES	MmCpn inh	A-T KAP1 phos	CCT modulator	Anesthetic bind
C[C@H](CO)N1C[C@H](C)[C@@H](CN(C)C(=O)Nc2ccccc2)Oc2ccc(NC(=O)Nc3ccccc3)cc2C1=O	0%	-20%	-44*	x
Nc1ccccc1Nc1ccccc1	-2%	-2%	0	-24%
Nc1nc(SCC(=O)Nc2cc(-c3ccccc3)nn2-c2ccccc2)n[nH]1	0%	1%	-97*	-9%
Cc1nn(Cc2ccccc2Cl)c2sc(C(=O)Nc3nccs3)cc12	-21%	17%	-57*	-3%
O=C(CCNS(=O)(=O)c1cccc2nsnc12)NCCC1=CCCCC1	-2%	5%	0	-9%
Cc1ccc(-c2nn(-c3ccccc3)cc2CSC(=N)N)cc1	0%	-2%	-59*	-15%
COc1cc(OC)nc(-n2ncc(OC)c(Br)c2=O)n1	-2%	2%	0	-14%
Cc1cc(C)nc(NC(=O)Cc2ccc([N+](=O)[O-])cc2)c1	0%	3%	-34*	-13%
COc1ccc(NC(=O)c2cc3c(=O)n(C)c4ccccc4c3n2C)cc1Cl	u	-10%	-4	-7%
COCCCn1c(=O)c2sccc2n(Cc2cccc(C)c2)c1=O	0%	1.6µM*	-1	-11%
O=C(N/N=C/c1ccncc1)c1cccc(NC(=O)c2ccc(Cl)cc2)c1	3%	1%	-36*	3%
CCOC(=O)C(=O)Nc1nnc(Cc2ccc(OC)c(OC)c2)s1	-1%	28µM*	0	7%
Cc1ccc(CC(=O)Nc2cc([N+](=O)[O-])ccc2F)cc1	-1%	-2%	0	-20%
Cc1oc2c(c(C)cc3oc(=O)c(CC(=O)NCCC(=O)O)c(C)c32)c1C	-2%	-4%	-3	62%
COC(=O)C1=CN(C(C)C)C=C(C(=O)OC)C1c1cc(Br)c(OC)c(OC)c1	-8%	20µM*	-1	500%
CCC(C(=O)N1CCN(c2ccccc2)CC1)n1nc(C)c2sc3ccccc3c2c1=O (stereo unspecified)	x	x	x	-8%
Cc1cc2c(=Cc3ccc(N(C)C)cc3)c3ccccc3n2[n+]1C	x	x	-45*	x
O=S(=O)(NCc1ccccc1)c1ccc(Cl)cc1	0%	-2%	-2	u
CCC(=O)Nc1c(C(=O)N2CCN(c3ccccn3)CC2)cnn1-c1ccc(C)cc1	1%	2%	2	-4%
CC(C)(C)OC(=O)N1CSC[C@H]1C(=O)NC[C@H](CC(=O)O)c1ccc(Cl)cc1	0%	7.1µM*	0	33%
CC(C)(CCC(=S)N1CCOCC1)C1CCCCC1	-2%	-7%	-40*	u
Cc1ccc(NC(=S)Nc2cccc(-c3n[nH]c(=S)o3)c2)cc1	50µM*	-6%	1	-2%
COc1cc(CO)ccc1OCC(=O)N1CCc2ccccc21	-2%	-7%	-1	-20%
CCCn1c2c(c(=N)c3c1CCC3)CCC2	2%	2.5µM*	-4	-11%
CCc1cc(C(=O)OC)c(NC(=O)c2cc(Br)cs2)s1	x	x	1	-4%
O=C(CN1C(=O)COc2ccc(S(=O)(=O)N3CCCC3)cc21)N1CCN(c2cccc(C(F)(F)F)c2)CC1	x	x	x	-6%
